Screening data deposited in PubChem by National Center for Advancing Translational Sciences (NCATS).
Most compounds without a hit are left out; they make up all but 7.2% or so of the library.
FMDV inh = blocks foot and mouth disease virus. Potency, µM (series often up to 57.9 µM), without a hit: top-dose activity change, negative = inhibition, actives largely listed as inhibitors. 1.2% of 410,000 active. FMDV antiviral cell-based qHTS. AID 1159524; calls by dose curve; tested in HEK293T cells; note: read-out not given here; nearly all actives have a fitted effect of over 45% in size
RE007 growth inh = less growth of the S. pombe RE007 Vpr strain; S. pombe RE007 Vpr strain, BacTiter-Glo ATP luminescence, 24 h; Potency, µM (doses to about 92.2 µM), without a hit: at the highest dose activity change, negative = less growth, actives largely listed as inhibitors; 0.21% of 360,000 active; AID 651644; active = well fitted falling curve with a large enough effect; inconclusive = small, poorly fitted or top-dose-only effect; inactive = no such curve, though single readings can be large or run the other way; note: nearly all actives have a fitted effect of over 50% in size
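Fission yeast RE007 carrying one integrated HIV-1 vpr copy, seeded at OD 0.01 in PMG+AL medium with 23 nL pinned compound. Grown 24 h at 30 degrees; viability read by BacTiter-Glo luminescence after 5 min.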
Sm TGR inh = inhibitors of Schistosoma mansoni thioredoxin glutathione reductase; Q962Y6; purified TGR, DTNB reduction, TNB absorbance 405 nm; Potency, µM (top dose mostly 114 µM), without a hit: at the highest dose activity change, negative = inhibition, usual class: inhibitors; 3% of 360,000 active; AID 485364; note: nearly all actives have a fitted effect of over 60% in size
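Kinetic colorimetric format: TGR-catalysed, NADPH-driven DTNB reduction monitored via TNB absorbance. Enzyme dispensed at 20 nM; compound exposure 15 min at room temperature before reaction start.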
LASV entry inh = Lassa virus entry inhibition. AID 540256. Lassa virus pseudotype entry inhibition, cell reporter. Potency, µM (doses to about 37.9 µM), inactives show top-dose activity change, negative = inhibition, hits mostly inhibitors. 1.2% of 300,000 active; calls by dose curve; tested in HEK293 cells; note: nearly all actives have a fitted effect of over 50% in size
HCV inhibitor = inhibitors of hepatitis C virus infection; Huh7.5.1 HCVcc-Cre infection, luciferase reporter, 44 h; Potency, µM (series often up to 41.8 µM), inactives show at the top dose activity change, negative = inhibition, usual class: inhibitors; 3.4% of 340,000 active
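1,000 cells/well; 4 h culture; + compound; + HCVcc-Cre (~0.5 moi); 44 h; luciferase substrate, RT 15 min; read 15 sec.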
MARV entry inh = inhibitors of Marburg virus binding or cell entry; Marburg virus pseudotyped entry inhibition, cell reporter; Potency, µM (highest dose often 37.8 µM), for the others: at the highest dose activity change, negative = inhibition, actives largely listed as inhibitors; 1.8% of 300,000 active; calls by dose curve; tested in HEK293 cells
* hit, by the source's call; u = inconclusive; x = no result shown; [ ] = remark or other dose. Unless noted, calls come from the whole dose curve; as a rule, active = well fitted curve in the direction sought with a large enough effect; inconclusive = small, poorly fitted or top-dose-only effect, or another doubt; inactive = no such curve, though single readings can be large; an effect the other way counts as inactive or inconclusive. % is set by controls: 0 for no effect and ±100 for the full control effect; potency is the fitted concentration of half-maximal effect.

SMILES	FMDV inh	RE007 growth inh	Sm TGR inh	LASV entry inh	HCV inhibitor	MARV entry inh
Cc1cccc(NC(=O)c2ccc3c(c2)OCCO3)c1	-37%	-26%	48%	u	-6%	7.9µM*
CCN(CC)CCCNc1nc2cc(OC)c(OC)cc2c2nc(-c3ccccc3)nn12	-11%	-7%	3%	u	u	u
COc1cccc(N2CCN(c3ncnc4c3c(-c3ccccc3)cn4-c3ccc(F)cc3)CC2)c1	-21%	x	3%	25%[46.1 µM]	x	x
C=CCn1c(O)c(C(CC)=Nc2ccc3c(c2)CCC3)c(=O)[nH]c1=O	u	11%	-1%	0.89µM*	19%	9%
CCn1c2ccccc2c2cc(NC(=O)CN(C)CC(=O)Nc3ccc(N4CCOCC4)cc3)ccc21	-20%	0%	0%	x	11µM*	x
CCOC(=O)C1CCCN(c2c(N3CCC(N4CCCCC4)CC3)c(=O)c2=O)C1 (configuration not stated)	-19%	-3%	89µM*	x	11%	-3%
CCCOc1ccccc1C(=O)Nc1ccc(S(=O)(=O)N2CCN(C)CC2)cc1	-14%	-7%	-2%	x	22µM*	x
O=C(CSc1n[nH]c(-c2cccs2)n1)N1CCN(S(=O)(=O)c2ccc3ccccc3c2)CC1	22µM*	-11%	0%	u	u	u
COc1ccc(C(=O)CCC(=O)Nc2cc(Cl)c(O)c(Cl)c2)cc1	-13%	-3%	35µM*	17%[46.1 µM]	-6%	-18%[46.1 µM]
c1ccc(Cn2c(CNc3nc4ccccc4n3CCN3CCCCC3)nc3ccccc32)cc1	u	-21%	-19%	u	11µM*	u
O=C1CSC2(C(=O)N(Cc3c(F)cccc3Cl)c3ccccc32)N1c1ccc(F)c(F)c1 (configuration not stated)	u	x	1%	-24%[46.1 µM]	x	x
O=[N+]([O-])NC1=NCN(Cc2ccco2)CN1Cc1ccco1	-4%	2%	7%	9%	u	0.28µM*
COC(=O)C1=C(C)N(CC2CCCO2)C(=O)/C1=C\c1ccc(O)cc1 (configuration not stated)	0%	-9%	50µM*	-2%	8%	6%[46.1 µM]
O=C(Nc1ccc2c(c1)OCO2)Nc1ccc2c(c1)OCO2	81%	3%	x	x	-2%	x
CCOc1cc(C(=O)NC(=S)Nc2cccnc2)cc(OCC)c1OCC	-5%	-3%	50µM*	-23%	u	u
Cc1ccc(C2=C(O)c3ccccc3C(=O)C2=O)cc1	3%	u	-23%	x	18%	x
COc1cc(OC)cc(C(=O)Nc2ccc(Nc3ccccc3)cc2)c1	43%	u	-18%	x	8.9µM*	x
C(=C\c1sc(Nc2ccccc2)n[n+]1-c1ccccc1)/c1ccccc1	6.3µM*	-4%	x	x	-2%	x
COc1ccc(-c2cnnn2-c2ccc(NC(=O)c3ccc(S(=O)(=O)N4CCCCC4)cc3)cc2)cc1	4%	1%	-3%	7.1µM*	-3%	-5%
C(=C\c1ccccc1)/CSc1nnc(-c2cnccn2)n1Cc1ccco1	-18%	1%	20µM*	-13%	u	-24%
COc1ccc(Cl)cc1NC(=O)Cn1c(=O)n(Cc2cccs2)c(=O)c2cccnc21	6%	x	-1%	x	x	u
CCOc1ccc(C(C(=O)NCC2CCCO2)N(Cc2cccc(OC)c2)C(=O)c2snc(C(N)=O)c2N)cc1 (configuration not stated)	3%	-11%	0%	x	-20%	u
Cc1ccccc1S(=O)(=O)Cc1ccc(C(=O)O)o1	x	8%	-31%	5%	15%	5%
CNC(=O)c1cc2c(n(-c3ccc(C)cc3)c1=O)CC(C)(C)CC2=O	-7%	x	1%	2%[46.1 µM]	x	0%[46.1 µM]
Nc1nc(Nc2ccccc2)nc2ccccc12	-43%	u	2%	u	7%	u
COc1cc(/C=N/OCC(=O)Nc2ccc(OC(F)F)cc2)ccc1OCc1ccccc1	0%	21%	6%	u	u	7.1µM*
COc1ccc(N2CCN(S(=O)(=O)c3ccc4c(c3)CCCC4)CC2)c([N+](=O)[O-])c1	x	-3%	-24%	u	5µM*	u
Cn1nnnc1SCC(=O)N1N=C(c2ccc(Cl)cc2)CC1c1ccco1 (configuration not stated)	-16%	14%	x	x	11%	x
